From PubChem BioAssay
Compounds with a hit are over-represented: about 2.9% of the library has one in this group of screens.
PAFAH1B3 inh: inhibitors of human PAFAH1B3 | Q15102 | recombinant PAFAH1B3, FP-rhodamine probe, fluorescence polarization | inhibition, % at 3.39 µM | 340,000 tested, 0.28% active;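 active = inhibition above the screen-wide average of all tested compounds plus 3 SD, cut at about 25% in these data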
PME-1 inh: PME-1 (human) inhibition | recombinant PME-1, FP-Rh probe fluorescence polarization | inhibition, % at 5.9 µM | 320,000 tested, 0.53% active | AID 2130;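 active = inhibition above the campaign mean of all compounds plus 3 SD, cut at about 26% in these data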;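 also: competitive labeling of PME-1 active site by serine hydrolase directed probe; inhibitors block probe labeling so polarization falls and inhibition rises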
PAFAH1B2 inh: inhibitors of human PAFAH1B2 | P68402 | recombinant PAFAH1B2, FP-rhodamine activity probe, fluorescence polarization | inhibition, % at 3.39 µM | 340,000 tested, 1.2% active | AID 492953;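 active = inhibition above the mean of all tested compounds plus 3 SD, cut at about 24% in these data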
Fam108B counter: Fam108B inhibition, counter-screen for RBBP9 inhibitors. 300,000 tested, 0.33% active. inhibition, % at 9.51 µM. recombinant Fam108B, FP-Rh probe fluorescence polarization;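 active = inhibition above the screen mean inhibition plus 3 SD, computed separately per campaign, cut at about 18% in these data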;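 also: inhibitors lower polarization as less probe binds the enzyme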
PAFAH2 inh: PAFAH2 (human) inhibition. recombinant PAFAH2, FP-rhodamine activity probe, fluorescence polarization. AID 492956. Q99487. inhibition, % at 3.39 µM. 340,000 tested, 0.99% active;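 active = inhibition above the mean over all tested compounds plus 3 SD, cut at about 30% in these data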;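 also: inhibitors block probe labeling of enzyme so polarization drops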
pPAFAH FP inh: inhibitors of human plasma PAF acetylhydrolase (pPAFAH). recombinant pPAFAH, FP-rhodamine probe fluorescence polarization. inhibition, % at 3.39 µM. 330,000 tested, 1.5% active. AID 463082;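 active = inhibition above the mean inhibition across the screen plus 3 SD, cut at about 25% in these data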;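 also: inhibitors block binding of the rhodamine activity-based probe so polarization drops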
Target sequence (Q13093 whole entry, looked up): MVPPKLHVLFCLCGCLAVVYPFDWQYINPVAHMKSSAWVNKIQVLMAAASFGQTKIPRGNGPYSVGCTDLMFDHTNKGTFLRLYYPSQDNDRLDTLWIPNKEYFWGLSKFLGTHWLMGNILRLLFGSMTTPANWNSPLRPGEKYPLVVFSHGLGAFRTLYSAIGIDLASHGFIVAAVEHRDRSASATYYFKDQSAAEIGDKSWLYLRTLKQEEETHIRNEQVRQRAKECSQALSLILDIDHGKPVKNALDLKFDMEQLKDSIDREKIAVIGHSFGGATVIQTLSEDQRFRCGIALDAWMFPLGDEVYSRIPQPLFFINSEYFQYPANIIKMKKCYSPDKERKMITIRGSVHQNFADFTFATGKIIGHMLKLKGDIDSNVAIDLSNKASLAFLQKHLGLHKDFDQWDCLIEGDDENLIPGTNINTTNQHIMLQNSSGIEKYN
A number is an active result; - = inactive; . = no result shown.

SMILES	PAFAH1B3 inh	PME-1 inh	PAFAH1B2 inh	Fam108B counter	PAFAH2 inh	pPAFAH FP inh
O=C(COC(=O)c1cc(S(=O)(=O)N2CCOCC2)ccc1F)NC1CCCCC1	-	-	-	.	-	-
Cc1ccc(SCC(=O)Nc2cc([N+](=O)[O-])ccc2O)cc1	-	-	82	-	49	-
COc1ccc(NS(=O)(=O)c2ccc(C(=O)NCC3(N4CCOCC4)CCCCC3)cc2)cc1	-	.	-	.	-	31
O=C1c2ccccc2-c2c1cccc2C(=O)N1CCN(C(=O)c2ccco2)CC1	-	-	-	-	-	-
NC(=S)n1[nH]c(-c2ccc([N+](=O)[O-])cc2)c(N=Nc2ccc(O)cc2)c1=O	-	-	-	-	-	32
O=C1CC(Nc2ccc(N3CCOCC3)cc2)C(=O)N1c1ccccc1 (stereo not given)	-	-	-	-	-	-
COc1ccc(NC(=O)c2cc3ccccc3cc2O)cc1	-	-	-	-	-	32
O=C(CSc1ccc(Cl)cc1)NNC(=O)c1cccnc1	-	-	28	-	-	-
O=C(CN1CCN(S(=O)(=O)c2ccc(Cl)cc2)CC1)NC1CCCC1	-	-	29	-	-	-
CN(C)c1ccc(N/C=C/C(=O)c2ccco2)cc1	-	-	-	-	-	28
Cc1ccc(NC(=O)CN(C)Cc2cccs2)cc1Cl	-	-	-	-	-	-
O=C(c1ccc2c(c1)OCO2)N1CCC2(CC1)Oc1ccc(F)cc1C(=O)C21CC(c2ccccc2)=NO1 (stereo not given)	-	-	-	-	-	-
CCN(CC)c1ccc(NC(=O)CN(C)Cc2cccs2)cc1	-	-	-	-	-	26.4
Cc1ccc(-c2nn3c(C)nnc3c3ccccc23)cc1S(=O)(=O)NC(C)c1ccccc1 (stereo not given)	-	-	26	-	-	-
Cc1nn(-c2ccccc2)c(C)c1NC(=O)COC(=O)CC(C)c1ccccc1 (stereo not given)	-	-	-	-	-	27.4
COc1cc(-c2c(C#N)c(N)nc3c2c(C)nn3-c2ccc(C)c(C)c2)cc(OC)c1OC	-	-	-	-	-	-
O=C1CSC(c2ccc(Cl)cc2)N1c1cccnc1 (stereo not given)	-	-	25	-	-	-
CCc1cc2cccc(C)c2nc1SCC(=O)NC1CCCC1	-	-	-	-	-	-
CCN(CC)C(=O)[C@H]1CC(CC(=O)NC/C=C(\C)CCC=C(C)C)C(=O)N2CCc3c([nH]c4ccc(OC)cc34)[C@]12C (stereo not given in full)	-	.	-	.	-	26
Oc1c(Br)cc(Br)cc1CNc1cnc2ccccc2c1	-	46	-	-	-	-
COc1ccc(C(CNC(=O)c2cccc(NC(=O)c3cccs3)c2)N2CCCC2)cc1 (stereo not given)	-	-	-	.	-	-
CC(=O)Nc1ccc(S(=O)(=O)N(C)CC(=O)N/N=C/c2ccncc2)cc1	-	-	-	-	-	-
Cc1ccc(C)c(S(=O)(=O)N2CCN(C(=O)c3ccc(-n4cncn4)c([N+](=O)[O-])c3)CC2)c1	-	-	-	-	-	-
COc1cc2c(c(OC)c1OC)-c1ccc(NC(=O)c3ccc(F)cc3)c(=O)cc1[C@@H](NC(C)=O)CC2	-	31	-	25	-	-
Cc1cc(C)c2c(N)c(C(=O)NN)sc2n1	-	32	-	-	-	-
SMILES	PAFAH1B3 inh	PME-1 inh	PAFAH1B2 inh	Fam108B counter	PAFAH2 inh	pPAFAH FP inh
O=C(N/N=C/c1ccc(-c2ccccc2C(=O)O)o1)c1cccs1	-	-	-	-	-	28
O=C(COc1ccc2cc(Br)ccc2c1Br)N1CCOCC1	-	.	-	.	-	.
O=C(COC(=O)c1cccc(S(=O)(=O)NCc2ccccc2)c1)Nc1ccccc1OC(F)F	-	-	-	-	43.0	31.7
O=S(=O)(NCc1ccccn1)c1ccccn1	-	-	-	-	-	-
CN(C(=S)Nc1ccc(Oc2ccccc2)cc1)c1ccc(O)cc1	-	-	-	-	-	27
O=C(Nc1ccc(S(=O)(=O)NC2=NCCCCC2)cc1)c1ccc(Cl)c([N+](=O)[O-])c1	-	.	-	.	-	-
O=c1[nH]c(CN2CCN(S(=O)(=O)c3ccc(Cl)cc3)CC2)nc2cc(Cl)ccc12	-	-	24	-	-	-
Oc1ccc(C2=NNC(c3ccc(O)cc3)=NN2)cc1	-	-	-	-	-	-
CCCCOC(=O)Oc1ccc2c(=O)c(Oc3cccc(C)c3)coc2c1	-	-	-	-	-	27
